Screens as filed in PubChem.
In the library only some 20% were active in any assay of this set; here they are far more common.
Pf growth 96h: P. falciparum growth inhibition at 96 hours; P. falciparum luciferase reporter growth, 96 h; Potency, µM (titrated, usually from 28.7 µM), without a hit: top-dose activity change, negative = inhibition, hits mostly inhibitors; hit rate 6.9% among 320,000; also: potency is read from the fitted curve at half-maximal effect; % is scaled to controls: 0 for no effect and ±100 for the full control effect
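P. falciparum expressing integrated firefly luciferase grown in erythrocytes (2% hematocrit, 0.05% parasitemia final) with compounds for 96 hours at 37 C, 5% CO2. Growth inhibition read as loss of luminescence after adding luciferase detection reagent.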
Pf growth 48h: inhibits P. falciparum growth in the first generation, 48 h | hit rate 5.9% among 310,000 | Potency, µM (top dose mostly 28.7 µM), for the others: top-dose activity change, negative = inhibition, most hits filed as inhibitors | P. falciparum luciferase growth in erythrocytes, 48 h; also: potency is read from the fitted curve at half-maximal effect; % is scaled to controls: 0 for no effect and ±100 for the full control effect
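In quantitative HTS format, infected erythrocytes bearing luciferase-reporter parasites were treated for a single generation at 37 C. Luminescence after adding detection reagent served as the growth measure.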
CHX counter: affects cycloheximide protein synthesis inhibition readout, counter-screen; max response, %; hit rate 12% among 300,000; cell reporter, cycloheximide protein synthesis inhibition counterscreen; in the data active = max response mostly above about 13%, no sharp cut-off; inactive = mostly below about 14%; also: read at 38.3 µM for the half of the compounds with a filed dose; 0% is about no effect
HCMV antiviral: human cytomegalovirus inhibition; hit rate 4.5% among 410,000; HFF cells, HCMV-luciferase reporter, 72 h; stronger effect = lower value; activity change, negative = inhibition, % at 57.5 µM; in the data active = activity change below about -60%; inconclusive = no clear call, values can overlap the other calls; inactive = above about -39%; also: % is scaled to controls: 0 for no effect and ±100 for the full control effect
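After 16 h attachment at 37C, HFF cells received test compound and HCMV-luciferase (1 PFU/cell); reporter luminescence read 72 h later, data normalized against buffer-only and known inhibitor Salinomycin.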
Shiga toxin inh: inhibitors of Shiga toxin in Vero cells. Vero cells, Shiga toxin protein synthesis inhibition reporter. inhibition, % at 38.7 µM. hit rate 9.2% among 290,000. AID 2315; in the data active = inhibition mostly above about 28%, no sharp cut-off; inactive = mostly below about 43%; also: 0% is about no effect
* marks the source's active call; other numbers are inactive results; [ ] = another dose, or the depositor's remark. Unless noted, calls follow the shape of the dose curve; as a rule, active = well fitted inhibition curve with a large enough effect; inconclusive = small, poorly fitted or top-dose-only effect, or another doubt; inactive = no such curve, though single readings can be large or run the other way.

For Cc1cccc(Nc2nnc(-c3ccc(C(=O)N4C[C@H]5C[C@H](C4)c4cccc(=O)n4C5)cc3)c3ccccc23)c1 the results were Pf growth 96h 3.7µM*, Pf growth 48h inconclusive, CHX counter -3, HCMV antiviral inconclusive and Shiga toxin inh -7.
CC1(C)CC(O)C(C)(C)N1O (stereo not given) was read as Pf growth 96h 13µM*, Pf growth 48h 80%, CHX counter -2, HCMV antiviral -25 and Shiga toxin inh -15.
For COc1ccc(N2C(=O)CC(Cc3ccccc3)C2=O)cc1 (stereo not given) the results were Pf growth 96h 21%, Pf growth 48h 8%, CHX counter 15, HCMV antiviral 6 and Shiga toxin inh 38.
`CCOC(=O)c1ccc(Nc2ncnc3ccccc23)cc1` gave Pf growth 96h 288%, Pf growth 48h 2%, CHX counter 46*, HCMV antiviral inconclusive and Shiga toxin inh 48.
Screening COc1ccc(CN2CCC(n3nccc3NC(=O)c3ccc4c(c3)OCO4)CC2)cc1C returned Pf growth 96h 58%, Pf growth 48h 12µM*, CHX counter -10, HCMV antiviral -11 and Shiga toxin inh 19.
CCN(CC)c1ccc(C2NC(=O)c3ccccc3N2)cc1 (stereo not given) was read as HCMV antiviral -25.
Cc1cc(C)cc(NC(=O)CSc2nccn2C2CCCC2)c1 was read as HCMV antiviral 36.
For CC1(C)Cc2c(cnn2-c2cccc(F)c2)C(NC(=O)Cn2cccn2)C1 (stereo not given) the results were Pf growth 96h -1%, Pf growth 48h 4%, CHX counter 19*, HCMV antiviral -7 and Shiga toxin inh -5.
Cc1cc(OCC(=O)Nc2cccnc2)c2c(C)c(C)c(=O)oc2c1 was read as Pf growth 96h 45%, Pf growth 48h 51%, CHX counter -1, HCMV antiviral -23 and Shiga toxin inh 13.
For COc1ccc(C(=O)NC(C)CCc2ccccc2)c(O)c1 (stereo not given) the results were Pf growth 96h inconclusive, Pf growth 48h inconclusive, CHX counter 30*, HCMV antiviral -16 and Shiga toxin inh 68*.
CCN(C(=O)CSc1nc2cc(C(F)(F)F)ccc2n1Cc1ccccc1)C1CCS(=O)(=O)C1 (stereo not given) was read as Pf growth 96h 9.3µM*, Pf growth 48h 10µM*, CHX counter -8, HCMV antiviral 45 and Shiga toxin inh -7.
CN1CCN(CC(=O)Nc2ccc(Cl)cc2Cl)CC1 was read as Pf growth 96h 9.3µM*, Pf growth 48h 15%, CHX counter 10, HCMV antiviral 48 and Shiga toxin inh 25.
For Cc1ccc(N2C(=O)C3ON(c4ccccc4)C(CC(C)C)C3C2=O)cc1 (stereo not given) the results were Pf growth 96h 21%, Pf growth 48h 13%, CHX counter 9.3*, HCMV antiviral 7 and Shiga toxin inh 21.
Cc1cccc(N2CCN(C(=O)/C=C/c3cccs3)CC2)c1C was read as Pf growth 96h -7%, Pf growth 48h -27%, CHX counter 44*, HCMV antiviral 3 and Shiga toxin inh 64*.
For Cc1ccc(NC(=O)Cn2c(=O)n(-c3ccc(CC(=O)NCC4CCCO4)cc3)c(=O)c3ccccc32)cc1 (stereo not given) the results were HCMV antiviral 1.
Screening Cc1ccc(CC(=O)NCC2CCCCC2)cc1 returned Pf growth 96h -17%, Pf growth 48h 6%, CHX counter 26* and Shiga toxin inh 71*.
Cc1cc(Cl)ccc1C(O)c1ncc(-c2ccc(Cl)cc2)[nH]1 (stereo not given) was read as HCMV antiviral 20.
For CCCCCNC(=O)c1nc(-c2c(F)cccc2F)oc1-c1ccccc1 the results were HCMV antiviral -31.
`Cc1nc(Nc2ccncc2)c2oc3ccccc3c2n1` gave Pf growth 96h -2%[5.75 µM], CHX counter -4, HCMV antiviral -98* and Shiga toxin inh -20.
For COc1ccc(C(=O)OCCN2CCCCC2)cc1 the results were Pf growth 96h inconclusive, Pf growth 48h 21%, CHX counter 48*, HCMV antiviral -29 and Shiga toxin inh 51*.
`Cc1c(Cl)cccc1-n1c(SCC(=O)N2CCC(C(=O)O)CC2)nc2ccccc2c1=O` gave Pf growth 96h inconclusive, Pf growth 48h inconclusive, CHX counter -7, HCMV antiviral -22 and Shiga toxin inh -8.
For Cc1ccc(N2C(=O)c3ccccc3NC2(C(=O)O)c2ccccc2)cc1Cl (stereo not given) the results were Pf growth 96h 11%, Pf growth 48h 95%, CHX counter 66*, HCMV antiviral -98* and Shiga toxin inh 99*.
O=C(COC(=O)C1(c2ccccc2F)CCCC1)NCc1cccs1 was read as Pf growth 96h -1%, Pf growth 48h inconclusive, CHX counter -3, HCMV antiviral -69* and Shiga toxin inh -20.
`Cc1cccc(-c2cc3c(nn2)-c2ccccc2C3=O)c1` gave Pf growth 48h 1.3µM*, CHX counter 30*, HCMV antiviral 91 and Shiga toxin inh 48*.
Cc1ccccc1CN1C(=O)c2ccccc2S(=O)c2ccc(C(=O)NCc3ccc(Cl)cc3)cc21 (stereo not given) was read as HCMV antiviral -5.
Screening Cc1nc2ccc(S(=O)(=O)c3ccc4nc(C)[nH]c4c3)cc2[nH]1 returned Pf growth 96h inconclusive, Pf growth 48h 13%, CHX counter 1, HCMV antiviral -1 and Shiga toxin inh -3.
For CNS(=O)(=O)c1cc(-c2nnc(Nc3ccc(NC(C)=O)cc3)c3ccccc23)ccc1C the results were Pf growth 96h inconclusive, Pf growth 48h 10µM*, CHX counter 6, HCMV antiviral -66* and Shiga toxin inh -5.
`COc1ccccc1NC(=O)C(C)Sc1nc(-c2ccccc2)cn1N` (stereo not given) gave Pf growth 96h -30%, Pf growth 48h inconclusive and HCMV antiviral inconclusive.
For CC1=Nc2ccc(Br)cc2C(c2ccccc2)N1CC(=O)NN (stereo not given) the results were Pf growth 96h 8%, Pf growth 48h inconclusive, CHX counter -5, HCMV antiviral -19 and Shiga toxin inh 36.
O=C(CSCc1cc(=O)n2nc(C3CC3)sc2n1)Nc1ccccc1Cl was read as Pf growth 96h 3.3µM*, Pf growth 48h inconclusive, CHX counter 0, HCMV antiviral -27 and Shiga toxin inh -7.
`O=C(COC(=O)C1(c2ccc(F)cc2)CCCC1)NCc1ccc2c(c1)OCO2` gave Pf growth 96h inconclusive, Pf growth 48h -2%, CHX counter -2, HCMV antiviral -60* and Shiga toxin inh -13.
CCC(=O)N1c2ccccc2CC1C(=O)NCc1ccc(CC)cc1 (stereo not given) was read as HCMV antiviral 16.
CCN(CC)CCCNc1nc2cc(OC)c(OC)cc2c2nc(-c3ccccc3)nn12 was read as Pf growth 96h 22%, Pf growth 48h 2.3µM*, CHX counter -1 and Shiga toxin inh 43.
Screening Cc1c(C(=O)OCC(=O)N(C)c2ccccc2)oc2ccccc12 returned Pf growth 96h 53%, Pf growth 48h 15%, CHX counter 28*, HCMV antiviral -6 and Shiga toxin inh 50*.
`O=C(CCN1C(=O)c2ccccc2C1=O)NCc1ccccc1` gave Pf growth 96h 3%, Pf growth 48h 26%, CHX counter 12, HCMV antiviral -15 and Shiga toxin inh 11.
`CCCCCCCC(=O)Nc1ccc(C(=O)N/N=C/c2cccc([N+](=O)[O-])c2)cc1` gave Pf growth 96h inconclusive, Pf growth 48h 0%, CHX counter -3, HCMV antiviral -69* and Shiga toxin inh 25.
COc1ccc([N+](=O)[O-])c(O)c1C(C)=O was read as HCMV antiviral -24.
